Compounds with a hit are over-represented: about 7.1% of the library has one in this group of screens.
Marburg entry – Marburg virus entry inhibition. Potency, µM (highest dose often 49.2 µM), actives largely listed as inhibitors. 18,000 compounds, 6.5% hits. Marburg virus pseudotype entry/binding inhibition, cell-based. AID 720532
Lassa entry – Lassa virus entry inhibition. AID 720533. Potency, µM (titrated, usually from 49.2 µM), most hits filed as inhibitors. 18,000 compounds, 4.1% hits. Lassa virus pseudotyped entry inhibition, cell-based qHTS
Each line names hits and unclear results; the compound was inactive in the other large screens; ! = a repeat was not active. The call rests on the fitted dose curve; tested in HEK293 cells.

COC(=O)CC1C2(C)CC34OC5(C)O[C@@]6(C7/C(=C(/OC)C(C)C)C(=O)OC(c8ccoc8)[C@@]7(C)C(OC(=O)C(C)C)C(OC)[C@]6(O5)[C@@]13C)C(OC)[C@]4(OC)C2OC(C)=O (stereo not given in full)	Marburg entry 7.1µM, Lassa entry inconclusive
Cc1ccc(S(=O)(=O)NCl)cc1	none
C[C@H]1C[C@@H](C)O[C@@]2(C1)C(=O)Nc1ccccc12	none
c1ccc2c(c1)Sc1ccccc1N2CCN1CCCC1	Marburg entry inconclusive
Nc1nc2c(ncn2C2OC(COC(=O)c3ccccc3)C(OC(=O)c3ccccc3)C2OC(=O)c2ccccc2)c(=O)[nH]1 (stereo not given)	Lassa entry 11µM
CCN(CC)CCNC(C(=O)OCCC(C)C)c1ccccc1 (stereo not given)	Marburg entry inconclusive
CCN1C(=NCc2ccco2)N[C@@H](c2ccccc2)[C@H](C(=O)OC)[C@H]1C	none
Cc1ccccc1Nc1oc(-c2ccccc2)nc1-c1ccc(C(F)(F)F)cc1	Lassa entry inconclusive
COc1cccc(CN2c3ccc(Br)cc3C(O)CS2(=O)=O)c1 (stereo not given)	none
COC(=O)C1=C[C@H]([C@@H](C)[C@H](OC)c2ccccc2Br)[C@H]2c3ccccc3O[C@@H]12	Marburg entry inconclusive, Lassa entry 1.7µM
CCC[CH2][Sn][CH2]C=C[C@@H]1C[C@@H](CCOCc2ccc(OC)cc2)OP(=O)(O)O1	none
CC12CC3CC(C)(C1)CC(N)(C3)C2	Lassa entry 35µM!
C=C[C@H](CCCCCC)[C@@H]1C[C@H](CCCCCCCCCCC)O[P@](=O)(OC)O1	none (no result: Lassa entry)
c1ccc2c(c1)Sc1ccccc1N2CC1CN2CCC1CC2 (stereo not given)	Marburg entry 13µM, Lassa entry inconclusive
CN(C)C1CCc2[nH]c3ccc(NC(=O)c4ccc(F)cc4)cc3c2C1 (stereo not given)	Marburg entry 11µM
O[C@H]1CN(Cc2cccs2)[C@@H](c2ccccc2)C[C@H]1n1cc(-c2ccc(F)cc2)nn1	none
CS(=O)(=O)Nc1ccccn1	none
CC#CCN1c2ccccc2[C@]23CCC(=O)N(CCCOC(C)C)C2=NC(C(=O)OC)=C(C(=O)OC)[C@H]13	none
Cc1cc2c(c(=O)n1-c1ccccc1)[C@H]1O[C@](c3ccsc3)(Cc3cc(C#N)ccc31)O2	none
O=C1/C(=C\c2ccccc2)C[C@@]2(O)[C@H]3Cc4ccc(O)c5c4[C@@]2(CCN3CC2CC2)[C@H]1O5	Marburg entry inconclusive, Lassa entry 4µM
COC(=O)C1=C(C)C(=O)[C@]2(O)c3ccccc3N(C)[C@]12C	none
CCCCCCCCCCCCCCCC[N+](C)(C)Cc1ccccc1	Marburg entry 25µM, Lassa entry inconclusive
Oc1ccc2c3c1O[C@H]1c4[nH]c5c(c4C[C@@]4(O)[C@@H](C2)N(CC2CC2)CC[C@]314)C[C@]1(O)[C@H]2Cc3ccc(O)c4c3[C@@]1(CCN2CC1CC1)[C@@H]5O4	none
COc1c(C2=CC(=O)N(C)C2=O)c2c(n1C)C(=O)c1ccccc1C2=O	Marburg entry 20µM
Nc1nccc(-c2c(-c3ccc(F)cc3)ncn2C2CCNCC2)n1	Marburg entry inconclusive
CC12C=C(C=CCCc3ccco3)C(C)(C1)C(CCc1ccco1)CC2=O (stereo not given)	none
COC(=O)[C@@H]1C[C@@]23C(=NN=C(SC)C2Nc2ccccc23)N1C(C)=O (stereo not given in full)	none
Cc1cc2c(c(=O)n1Cc1ccccc1)[C@H]1O[C@](CCCCN3C(=O)c4ccccc4C3=O)(Cc3ccccc31)O2	none
O=C(O)COCCN1CCN(C(c2ccccc2)c2ccc(Cl)cc2)CC1 (stereo not given)	none
COc1ccc(/C=C/C(=O)O)cc1OC	none
COC(=O)C1=C(C)N(Cc2ccco2)C(=O)NC1c1ccco1 (stereo not given)	none
CCC(/C=C1\Sc2ccc(OC)cc2N1CCO)=C\c1sc2ccc(OC)cc2[n+]1CCO	none
CC(=O)N1C(=O)NC(C)=C(C#N)C1c1ccccc1 (stereo not given)	none
CCOC(=O)NN=C1C[C@@H](O)[C@@H](O)[C@@H]2[C@H]3C(=O)N([C@@H](C)c4ccccc4)C(=O)[C@@H]3CC[C@@H]12	none
COC(=O)C1=C(C(=O)OC)[C@@H]2N(Cc3ccccc3)c3ccccc3[C@@]23C[C@@H](C(=O)OC)N(C(=O)Nc2ccccc2F)C3=N1	none
Nc1ncn([C@H]2O[C@@H](CO)[C@@H](O)[C@@H]2O)c(=O)n1	Marburg entry 3.2µM, Lassa entry 2µM
CC(=O)O[C@H]1C[C@H](O[C@H]2[C@@H](O)C[C@H](O[C@H]3[C@@H](O)C[C@H](OC4CC[C@@]5(C)[C@H](CC[C@@H]6[C@@H]5CC[C@]5(C)[C@@H](C7=CC(=O)OC7)CC[C@]65O)C4)O[C@@H]3C)O[C@@H]2C)O[C@H](C)[C@H]1O[C@@H]1O[C@H](CO)[C@@H](O)[C@H](O)[C@H]1O (stereo not given in full)	Marburg entry 5.6µM, Lassa entry 25µM
C[C@@H]1CC=C[C@@H]2[C@H]1C(=O)N(Cc1ccccc1)[C@H]2c1cccc(Br)c1	none
CCC(O)c1ccccc1 (stereo not given)	none
CCCCCCCCOc1ccc(C(=O)c2ccccc2)c(O)c1	none
CCOC(=O)[C@@]12[C@@H]3[C@@H](CCN3C(=O)N[C@H]1c1ccccc1)C2(C)C	none (no result: Lassa entry)
Cc1cc(=O)oc2cc(OCc3cn(CC(=O)c4ccc(O)cc4)nn3)ccc12	none
COc1ccc2c(c1)CCc1cnc(-n3ncc(C(=O)NCCCN4CCOCC4)c3C)nc1-2	Marburg entry inconclusive
COc1ccc2c(c1)CCc1cnc(-n3ncc(C(=O)NCC(C)(C)CN(C)C)c3C)nc1-2	Marburg entry 4.5µM, Lassa entry inconclusive
COC(=O)C1=C(C)N(CC#C[Si](C)(C)C)C(=O)N(C(C)=O)C1c1ccccc1 (stereo not given)	none
C[C@H]1CC[C@H]2C(=O)N[C@H](Cc3ccccc3)C(=O)N2[C@H]1c1ccccc1	none
O=C1[C@@H]2CSCCS(=O)(=O)N2C(=O)N1c1cccc2ccccc12	none
Oc1ccc2c3c1O[C@H]1c4c(c5ccccc5n4Cc4ccccc4)C[C@@]4(O)C(C2)N(CC2CC2)CC[C@]314	Marburg entry 7.9µM, Lassa entry 14µM
Fc1ccc(-c2ncn(C3CCNCC3)c2-c2ccnc(Oc3ccc(Oc4ccccc4)cc3)n2)cc1	Marburg entry 8.9µM, Lassa entry inconclusive
C=C1C2CC[C@@]3(C)C(c4ccoc4)OC(=O)C[C@@]13OC1CC(=O)C(C)(C)C(CC(=O)OC)[C@]12C (stereo not given in full)	none
C=COC[C@H]1CN2[C@H](c3ccc(Br)cc3)[C@H](C)CC[C@H]2C(=O)O1	none
COc1cc(=O)n2c(c1C(=O)N(C)Cc1nonc1C)CCN(Cc1c(F)cccc1F)CC2	Lassa entry 11.2µM
CCN1C(=NCc2cccc(C(F)(F)F)c2)NC(c2cccs2)C(C(=O)OC)=C1C (stereo not given)	Marburg entry inconclusive
COC1=CC2C(=O)C(C1=O)C1c3ccccc3CC21 (stereo not given)	none
CO/N=C(\C(=O)N[C@@H]1C(=O)N2C(C(=O)[O-])=C(C[n+]3ccc(N)n3CCO)CS[C@H]12)c1csc(N)n1	none
C1CCC(C(CC2CCCCN2)C2CCCCC2)CC1 (stereo not given)	Marburg entry 4µM, Lassa entry inconclusive
COC(=O)CC=C1c2ccccc2[C@@H](NC(=O)OC)[C@@H]1C	none

Screens as filed in PubChem.
